PubChem BioAssay (NCI)
This is part of a sample that, as a whole, favours compounds with a hit. Of some 83,000 tested, about 20% had one in any assay.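 Interpretation: 100, growth as untreated; towards 0, rising growth inhibition; 0, no net growth; 0 to -100, cell death. Compounds scoring below 10 were considered active.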 Values without a mark were called inactive. The source made the active and inactive calls.

What was measured:
Experiment in all cases: NCI-60 one-dose screen, 48 h (100 = growth as untreated, 0 = no growth, -100 = all killed)
Settings in all cases: 10 µM unless noted
RPMI-8226 leukemia = test system: RPMI-8226 leukemia
OVCAR-8 ovarian = test system: OVCAR-8 ovarian
OVCAR-5 ovarian = test system: OVCAR-5 ovarian
OVCAR-4 ovarian = test system: OVCAR-4 ovarian
SK-OV-3 ovarian = test system: SK-OV-3 ovarian
NCI/ADR-RES ovarian = test system: NCI/ADR-RES ovarian
IGROV1 ovarian = test system: IGROV1 ovarian
OVCAR-3 ovarian = test system: OVCAR-3 ovarian
HS 578T breast = test system: HS 578T breast

Compound	growth (RPMI-8226 leukemia)	growth (OVCAR-8 ovarian)	growth (OVCAR-5 ovarian)	growth (OVCAR-4 ovarian)	growth (SK-OV-3 ovarian)	growth (NCI/ADR-RES ovarian)	growth (IGROV1 ovarian)	growth (OVCAR-3 ovarian)	growth (HS 578T breast)
CCCCCCCCCCCCCCCc1ccc(C(=O)C[n+]2ccccc2)cc1	-62.2% (active)	-46.7% (active)	-44.1% (active)	34.9%	-50.7% (active)	-21.5% (active)			
Nc1cccc2cccc([N+](=O)[O-])c12	98.5%	108%	113%	94.8%	103%	103%	118%	124%	103%
COc1ccc(NC(=O)/C(=C/N2C(=O)/C(=C/c3ccc(OC)c(OC)c3)NC2=S)C(C)=O)cc1	76.6%	80.8%	99.3%	85.1%	55.9%	77.6%	74.7%	79%	40.7%
Cc1cc2nc(CC(=O)c3ccncc3)c(=O)[nH]c2cc1C	103%	102%	97.2%	93.8%	104%	96.8%	105%	112%	66.8%
CCOC(=O)c1[nH]c(C#N)c(C(=O)OCC)c1C		94.8%	102%	97.7%	117%	106%	101%		124%
COc1ccc2nc3cc([N+](=O)[O-])ccc3c(NNc3ccccc3)c2c1	62.1%	81.7%		72.8%	71.9%	84.6%	88.2%	72.6%	
CN(C)c1ccc(/C=C/c2nccc3ccccc23)cc1	72%	87.9%	89.4%	103%	99.2%	78.4%	78.5%	81.6%	94.1%
CCC1CCCCN1C(=S)N/N=C(\C)c1ccccn1 (stereo not given)		9.93% (active)	30.1%	-50.2% (active)	8.27% (active)	5.77% (active)	2.61% (active)	-18.9% (active)	-3.92% (active)
CCc1oc2ccccc2c1C(=O)c1cc(Br)c(O)c(Br)c1	34.7%	79.2%	124%	67%	95.8%	44.1%	72.2%		
O=C(Cc1nc2cc(Cl)c(Cl)cc2nc1CC(=O)c1cccnc1)c1cccnc1	45.1%	77.6%	103%	83.9%	94.7%	76.4%	73.6%		76%
Cc1cc(C(=O)c2ccc(Cl)cc2)ccc1O	73.3%	85.9%	99%	79.2%	110%	92.2%	117%	98.8%	
CCN1/C(=C/C(C)=C/c2sc3ccc4ccccc4c3[n+]2CC)Sc2ccc3ccccc3c21	-58.1% (active)	-68.7% (active)	-91.7% (active)	-76.9% (active)	-99% (active)	-19.3% (active)	-88.4% (active)	-94.5% (active)	-66.8% (active)
O=C(Cc1nc2cc(Cl)c(Cl)cc2nc1CC(=O)c1ccccc1)c1ccccc1	25.7%	73.3%	77.5%	74.4%	77.4%	74.6%	61%		58.8%
O=C(c1ccc(O)c(Br)c1)c1ccc(O)c(Br)c1	99.5%	106%	110%	103%	116%	105%	114%	114%	113%
COc1cccc2c1C(=O)c1c(O)c3c(c(O)c1C2=O)C[C@@](O)(C(=O)CO)C[C@@H]3OC1CC(OC(C)=O)C(OC(C)=O)C(C)O1 (stereo not given in full)	-43.5% (active)	0.76% (active)	1.32% (active)	-4.7% (active)	-10.4% (active)	2.46% (active)		-41.2% (active)	-10.9% (active)
CCCCCCCCC(=O)OCCCC(CCC(CCC1CCCO1)OC(=O)CCCCCCCC)OC(=O)CCCCCCCC (stereo not given)	112%	103%	99.5%	102%	96.4%	103%	107%	110%	97.1%
CC1C(c2ccccc2)OCCN1C(=S)Nc1ccc(S(=O)(=O)N2CCCCC2)cc1 (stereo not given)	80.4%	92.5%	87.9%	106%	110%	92.4%	106%	114%	
CCOc1cc(F)c([N+](=O)[O-])cc1[N+](=O)[O-]	24.2%	19.6%	77.9%	46.9%	99.3%	11.8%	91.9%	46.7%	90.6%
CN1CSC(=S)N(Cc2ccccc2)C1	31.4%	97.8%	103%	112%	114%	102%	92.9%	65%	108%
N#C/C(=N\Nc1ccc(Cl)cc1)C(=O)C1CC1	44.4%	63.3%	91.9%	31.2%	65.6%	79.8%	54.2%	39.8%	23.7%
CCCCCCCCCCCC[n+]1ccccc1 (tested in a mixture with another compound)	-56.2% (active)	-30.2% (active)	-22.6% (active)	4% (active)	-18.4% (active)	55.3%		-63.1% (active)	-28.7% (active)
c1ccc2sc(SSN3CC4CCC(CC4)C3)nc2c1	111%	106%	112%	102%	108%	108%	14.6%	150%	92.7%
Cc1nc([N+](=O)[O-])c(Sc2nncc(-c3ccccc3)n2)n1C	62.5%	89.4%	79.7%	83.7%	109%	81.3%	89.7%		99.1%
CCc1cccc(CC)c1N1C(=O)C=CC1=O		112%	116%	111%	121%	118%		97%	108%
CCOC(=O)C1=C(C(=O)c2ccccc2)C(c2cccc([N+](=O)[O-])c2)C(C(=O)c2ccccc2)=C(C(=O)OCC)N1	32.8%	96.8%	87.7%	92.2%	96.8%	90.9%	97.5%	96.1%	90.1%
NC(=S)N/N=C\c1nccc2c(N)cccc12	15.5%	15.8%	48%	40.7%	16.6%	10.8%	10.9%	42.6%	57.6%
Cc1nn(CCO)c(C)c1N=[N+]([O-])c1c(C)nn(CCO)c1C	-35% (active)	79%	83.6%	13.7%	115%	96.1%		-88.1% (active)	103%
O=C(c1ccccc1)c1ccc(O)c2ncccc12		8.06% (active)	68%	15.4%	49.8%	2.55% (active)	17%	-36.7% (active)	
